Measurements as given in PubChem BioAssay (NCATS).
Records with an inconclusive call do not appear. Calls of active or inactive are those of the source. Calls come from the whole dose curve; as a rule, active = well fitted cell-killing curve with a large enough effect; inconclusive = small, poorly fitted or top-dose-only effect, or effect the other way; inactive = flat fitted curve, though single readings scatter.

Legend:
Test in all cases: Primary qHTS to identify gynecologic anti-cancer compounds using libraries of approved drugs and bioactive compounds (AID 1345084); note: nearly all actives have a fitted effect of over 55% in size
Details in all cases: Gynecologic cancer cell panel viability, ATPlite luminescence, 48 h; series mostly up to 57.5 µM
PA-1 = test system: PA-1
Summary of the method: (§1)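 ATP-based viability (ATPlite), 1,000 cells/well, 16 h pre-incubation, 48 h compound at 37 C, 5% CO2, 15 min RT before read.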

SKOV3 = test system: SKOV3
Summary of the method: as §1

Tov-21-G = test system: Tov-21-G
Summary of the method: as §1

Tov112D = test system: Tov112D
Summary of the method: as §1
% is set by controls: 0 for no effect and ±100 for the full control effect.

C=C1[C@H](OC(C)=O)[C@H]2[C@@H](OC(=O)c3ccccc3)[C@@H](C)C[C@]2(O)[C@@H](OC(C)=O)[C@H](C)/C=C/C(C)(C)C(=O)[C@H](OC(C)=O)[C@H]1OC(C)=O
inactive: Potency (PA-1) | Potency (SKOV3) | Potency (Tov-21-G) | Potency (Tov112D)

CC(=O)OC1C(CO)OC(O[C@H]2[C@H](OC(=O)[C@]34CCC(C)(C)C[C@H]3C3=CCC5[C@@]6(C)CC[C@H](O[C@@H]7O[C@H](C(=O)O)[C@@H](O)[C@H](O[C@@H]8OC[C@@H](O)[C@H](O)[C@H]8O)[C@H]7O[C@@H]7O[C@H](CO)[C@H](O)[C@H](O)[C@H]7O)[C@@](C)(C=O)C6CC[C@@]5(C)[C@]3(C)C[C@H]4O)O[C@H](C)[C@H](OC3OC(C)C(OC4OCC(O)C(O)C4O)C(O)C3O)[C@@H]2O)C(O)C1O (some centres undefined)
inactive: activity change, negative = cytotoxicity (PA-1) 13.7% [at 6.55 µM] | activity change, negative = cytotoxicity (SKOV3) 33.2% [at 6.55 µM] | activity change, negative = cytotoxicity (Tov-21-G) 2.01% [at 6.55 µM] | activity change, negative = cytotoxicity (Tov112D) 5.09% [at 6.55 µM]

C=C(C(=O)O)C1CC(OC(=O)CC(C)CC)C2(C)CCCC(=C)C2C1 (centres undefined)
inactive: Potency (PA-1) | Potency (SKOV3) | Potency (Tov-21-G) | Potency (Tov112D)

COc1ccc(CC(NC(C)=O)C(=O)O)cc1 (centres undefined)
inactive: Potency (PA-1) | Potency (SKOV3) | Potency (Tov-21-G) | Potency (Tov112D)

CC1=CC(=O)CC(C)(C)C1CCC(C)O[C@@H]1O[C@H](CO)[C@@H](O)[C@H](O)[C@H]1O (some centres undefined)
inactive: Potency (PA-1) | Potency (SKOV3) | Potency (Tov-21-G) | Potency (Tov112D)

C=C1CCC2[C@](C)(CCC[C@]2(C)C(=O)O)[C@H]1CC/C(C)=C/C(=O)OC (some centres undefined)
inactive: Potency (PA-1) | Potency (SKOV3) | Potency (Tov-21-G) | Potency (Tov112D)

CC1=C2C[C@H]3OC(=O)[C@H](O)[C@@]4(O)[C@@H](C)[C@@H](O)[C@H](O)C([C@@]2(C)[C@H](O)[C@@H](O)C1)[C@@]34C (some centres undefined)
inactive: Potency (PA-1) | Potency (SKOV3) | Potency (Tov-21-G) | Potency (Tov112D)

CC(C)c1ccc2c(c1)C(=O)CC1C(C)(C(=O)O)CCCC21C (centres undefined)
inactive: Potency (PA-1) | Potency (SKOV3) | Potency (Tov-21-G) | Potency (Tov112D)

N[C@@H](CCNCc1ccc(Cl)cc1)C(=O)N1CCCCC1
inactive: Potency (PA-1) | Potency (SKOV3) | Potency (Tov-21-G) | Potency (Tov112D)

CC(=O)/C=C/C1C(C)CC(O[C@@H]2O[C@H](CO)[C@@H](O)[C@H](O)[C@H]2O)CC1(C)C (some centres undefined)
inactive: Potency (PA-1) | Potency (SKOV3) | Potency (Tov-21-G) | Potency (Tov112D)

CC1(C)COC(=O)[C@@H]1O[C@@H]1O[C@H](CO)[C@@H](O)[C@H](O)[C@H]1O
inactive: Potency (PA-1) | Potency (SKOV3) | Potency (Tov-21-G) | Potency (Tov112D)

Nc1nc(COC(=O)c2ccc([N+](=O)[O-])cc2)nc(Nc2ccccc2)n1
inactive: Potency (PA-1) | Potency (SKOV3) | Potency (Tov-21-G) | Potency (Tov112D)

O=C(N[C@H](Cc1ccccc1)C(=O)O)c1sc2cc(F)ccc2c1Cl
inactive: Potency (PA-1) | Potency (SKOV3) | Potency (Tov-21-G) | Potency (Tov112D)

C[C@H]1CCN2C[C@]34C[C@@]5(C(=O)Nc6c5ccc5c6OC=CC(C)(C)O5)C(C)(C)C3C[C@]12C(=O)N4C (some centres undefined)
inactive: Potency (PA-1) | Potency (SKOV3) | Potency (Tov-21-G) | Potency (Tov112D)

CC1CCC2(C(=O)OC3OC(CO)C(O)C(O)C3O)CCC3(C)C(=CCC4C5(C)CCC(O)C(C)(CO)C5CCC43C)C2C1(C)O (centres undefined)
inactive: Potency (PA-1) | Potency (SKOV3) | Potency (Tov-21-G) | Potency (Tov112D)

CC1(C)CC2C3=CCC4[C@@]5(C)CC[C@H](OC6OCC(O)C(OC7OC(CO)C(O)C(O)C7O)C6O)C(C)(C)C5CC[C@@]4(C)[C@]3(C)C[C@H](O)[C@@]2(CO)[C@H](OC(=O)c2ccccc2)C1 (some centres undefined)
inactive: activity change, negative = cytotoxicity (PA-1) 10.1% [at 11.6 µM] | activity change, negative = cytotoxicity (SKOV3) 0% [at 11.6 µM] | activity change, negative = cytotoxicity (Tov-21-G) 6.98% [at 11.6 µM] | activity change, negative = cytotoxicity (Tov112D) -1.17% [at 11.6 µM]

COC(=O)C[C@H]1C(C)(C)[C@H](OC(=O)C(C)C)C2CC3=C4CC(=O)O[C@@H](c5ccoc5)[C@]4(C)CCC3[C@@]1(C)C2=O (some centres undefined)
inactive: Potency (PA-1) | Potency (SKOV3) | Potency (Tov-21-G) | Potency (Tov112D)

CC1(CO)CCCC2(C)C3COC(=O)C3=CC(O)C12 (centres undefined)
inactive: Potency (PA-1) | Potency (SKOV3) | Potency (Tov-21-G) | Potency (Tov112D)

Cc1[nH]c2ccccc2c1CC(=O)N[C@@H](Cc1ccccc1)C(=O)N(C)c1ccccc1
inactive: Potency (PA-1) | Potency (SKOV3) | Potency (Tov-21-G) | Potency (Tov112D)

C/C(=C\C1CCC(C)C2CCC3(C)OC123)C(=O)O (centres undefined)
inactive: Potency (PA-1) | Potency (SKOV3) | Potency (Tov-21-G) | Potency (Tov112D)

CC(C)(CC(=O)N1CCCC1)NCC(=O)N1C[C@@H](F)C[C@H]1C#N
inactive: Potency (PA-1) | Potency (SKOV3) | Potency (Tov-21-G) | Potency (Tov112D)

O=C(c1c2ccccc2cc2ccccc12)N1CCC(N2CCC[C@@H](C(=O)N3CCOCC3)C2)CC1
inactive: Potency (PA-1) | Potency (SKOV3) | Potency (Tov-21-G) | Potency (Tov112D)

O=C(O)CC(CCc1ccccc1)OC1OC(CO)C(O)C(O)C1O (centres undefined)
inactive: Potency (PA-1) | Potency (SKOV3) | Potency (Tov-21-G) | Potency (Tov112D)

CC1(C)CC[C@]2(C(=O)O)CC[C@]3(C)C(=CCC4[C@@]5(C)C[C@@H](O)[C@H](O)[C@@](C)(CO)C5CC[C@]43C)C2C1 (some centres undefined)
inactive: Potency (PA-1) | Potency (SKOV3) | Potency (Tov-21-G) | Potency (Tov112D)

COc1cc(O)c(C(=O)O)c(CCc2ccccc2)c1
inactive: Potency (PA-1) | Potency (SKOV3) | Potency (Tov-21-G) | Potency (Tov112D)

Cn1cc(Nc2cnccc2C(=O)O)c2cccnc21
inactive: Potency (PA-1) | Potency (SKOV3) | Potency (Tov-21-G) | Potency (Tov112D)
